A short description of assay [1]: binders of probe aFSTL3 on microarray, primary screen, stem cell growth factor project, biochemical, small-molecule microarray, fluorescence 635/667 (AID 1064).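 Also: measures binding of the biotinylated anti-FSTL3 antibody to printed compounds.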 The note with it: higher = more signal.
Assay [2] can be described thus: binders from COS7 lysate, DM2A8 probe, primary screen, torsin A project, cell lysate, small-molecule microarray, fluorescence 635/667 (AID 1065). The note with it: higher = more signal, COS7 lysate expressing mutant human TOR1A.
Assay [3] is described as follows: binders of probe aFGF2 on microarray, primary screen, stem cell growth factor project, biochemical, small-molecule microarray, fluorescence 635/667 (AID 1067).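 Also: measures binding of biotinylated aFGF2 protein to printed compounds on slides; z-score merges feature fluorescence and signal-to-noise across triplicate slides.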 The following applies: higher = more signal.
Assay [4] in a line: binders of probe aFGF10 on microarray, primary screen, stem cell growth factor project, biochemical, small-molecule microarray, fluorescence 635/667 (AID 1071).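 Also: score merges 667 nm spot intensity and signal to noise from triplicate slides.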 The note with it: higher = more signal.
Assay [5] has as its target Neurogenic locus notch homolog protein 2 (Homo sapiens) (UniProt Q04721). As to the kind of experiment: Notch2 binders on small-molecule microarrays, primary screen, biochemical, small-molecule microarray, 635 nm fluorescence, stem cell growth factors (AID 1073). The following applies: Notch2 binding, higher = more signal.
The target in assay [6] is Pro-neuregulin-1, membrane-bound isoform (Homo sapiens) (UniProt Q02297). Nature of the assay: NRG1 binders on small-molecule microarrays, primary screen, psychiatric disease protein project, biochemical, small-molecule microarray, fluorescence 635/667 (AID 1075).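 Also: score combines 667 nm spot fluorescence with signal to noise.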 The following applies: NRG1 binding, 635 nm fluorescence, higher = more signal.
Assay [7] has as its system Neuregulin-1 EGF-like domain. Nature of the assay: binders of neuregulin-1 EGF-like domain, primary screen, biochemical, small-molecule microarray, 635 nm fluorescence (AID 1081).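 Also: binding of the protein to compounds printed on small-molecule microarray slides.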 The following applies: small-molecule microarray binding, higher = more signal.
A short description of assay [8]: FRG1 promoter luciferase signal modulators, primary screen, FRG1 inhibition for FSHD, cell-based, C2C12 myotubes, firefly/Renilla luciferase, luminescence (AID 1084). The following applies: higher = more signal, called active from +8 up or from −8 down.
Assay [9] in a line: binders of probe aFST on microarray, primary screen, stem cell growth factor project, biochemical, small-molecule microarray, fluorescence 635/667 (AID 1086).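 Also: score merges 667 nm fluorescence with signal-to-noise of each printed compound spot.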 The note with it: higher = more signal.
A short description of assay [10]: binders of probe aHhip on microarray, primary screen, stem cell growth factor project, biochemical, small-molecule microarray, fluorescence 635/667 (AID 1087).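 Also: score merges spot fluorescence at 667nm with spot signal to noise ratio.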 The note with it: higher = more signal.
Assay [11] relates to PRMT1 (protein arginine N-methyltransferase 1). As to the kind of experiment: PRMT1 binders on small-molecule microarrays, primary screen, biochemical, small-molecule microarray, 635 nm fluorescence (AID 1088).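 Also: binding of Prmt1 protein to compounds spotted on small-molecule microarray slides.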 The note with it: small-molecule microarray binding, higher = more signal.
A short description of assay [12]: yeast growth modulation, basal conditions, primary screen, YJM789 clinical isolate, OD600, 24 h (AID 1089).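 Also: growth of clinical yeast isolate S. cerevisiae YJM 789 seeded 1000 cells per well; test concentration not given here.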 The following applies: S. cerevisiae YJM789 growth, higher = more signal, called active from +8 up or from −8 down.
Assay [13] is described as follows: fission yeast growth modulation, primary screen, strain 972, OD600, 24 h, no modulator (AID 1090).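 Also: basal condition with compound alone and no growth modifier present; test concentration not given here.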 The note with it: S. pombe 972 growth, higher = more signal, called active from +8 up or from −8 down.
Assay [14] in a line: S. cerevisiae growth modulation with rapamycin, primary screen, strain BY4716, OD600, 96 h (AID 1091). Also: test concentration not given here. The note with it: higher = more signal, called active from +8 up or from −8 down.
The target of assay [15] is Torsin-1A-interacting protein 2 (Homo sapiens) (UniProt Q8NFQ8). Nature of the assay: LULL1 binders on small-molecule microarray, primary screen, cell lysate, human LULL1 lysate, 635/667 nm fluorescence (AID 1092).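 Also: probe is lysate of COS7 cells overexpressing human LULL1; score merges per-feature 667 nm fluorescence with signal-to-noise.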 The following applies: hLULL1 lysate binding, 635 nm fluorescence, higher = more signal.
Assay [16] is described as follows: E. coli growth modulation, two-sided OD650, primary screen, E. coli filamentation project, strain DRC41, 24 h (AID 1093).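 Also: MC1000 strain lacking acrAB efflux and sulA so SOS filamentation is blocked; test concentration not given here.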 The note with it: OD650, 24 h, higher = more signal, called active from +8 up or from −8 down.
Assay [17] in a line: small-molecule microarray binders of probe aLefty2, primary screen, biochemical, biotinylated probe, 635/667 nm fluorescence (AID 1094).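 Also: score merges spot fluorescence near 667 nm with spot signal-to-noise ratio.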 The note with it: higher = more signal.
Assay [18] deals with Noggin (protein binding on small-molecule microarray). Nature of the assay: Noggin binders on small-molecule microarray, primary screen, biochemical, 635/667 nm fluorescence (AID 1095).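 Also: score merges 667 nm feature fluorescence with signal to noise over triplicate slides.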 The note with it: 635 nm fluorescence, higher = more signal.
For assay [19], the target named is Neurogenic locus notch homolog protein 3 (Homo sapiens) (UniProt Q9UM47). As to the kind of experiment: NOTCH3 binders on small-molecule microarray, primary screen, biochemical, 635/667 nm fluorescence (AID 1096). The following applies: NOTCH3 binding, 635 nm fluorescence, higher = more signal.
The nature of assay [20]: small-molecule microarray binders of probe aEGFR, primary screen, biochemical, biotinylated probe, 635/667 nm fluorescence (AID 1097).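 Also: probe is a biotinylated anti-EGFR antibody binding compounds printed on slides; score combines fluorescence near 667 nm and signal to noise of each spot.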 The following applies: higher = more signal.

The source made the active and inactive calls.

Chain of Neurogenic locus notch homolog protein 3 (Homo sapiens) (Q9UM47 whole entry, looked up): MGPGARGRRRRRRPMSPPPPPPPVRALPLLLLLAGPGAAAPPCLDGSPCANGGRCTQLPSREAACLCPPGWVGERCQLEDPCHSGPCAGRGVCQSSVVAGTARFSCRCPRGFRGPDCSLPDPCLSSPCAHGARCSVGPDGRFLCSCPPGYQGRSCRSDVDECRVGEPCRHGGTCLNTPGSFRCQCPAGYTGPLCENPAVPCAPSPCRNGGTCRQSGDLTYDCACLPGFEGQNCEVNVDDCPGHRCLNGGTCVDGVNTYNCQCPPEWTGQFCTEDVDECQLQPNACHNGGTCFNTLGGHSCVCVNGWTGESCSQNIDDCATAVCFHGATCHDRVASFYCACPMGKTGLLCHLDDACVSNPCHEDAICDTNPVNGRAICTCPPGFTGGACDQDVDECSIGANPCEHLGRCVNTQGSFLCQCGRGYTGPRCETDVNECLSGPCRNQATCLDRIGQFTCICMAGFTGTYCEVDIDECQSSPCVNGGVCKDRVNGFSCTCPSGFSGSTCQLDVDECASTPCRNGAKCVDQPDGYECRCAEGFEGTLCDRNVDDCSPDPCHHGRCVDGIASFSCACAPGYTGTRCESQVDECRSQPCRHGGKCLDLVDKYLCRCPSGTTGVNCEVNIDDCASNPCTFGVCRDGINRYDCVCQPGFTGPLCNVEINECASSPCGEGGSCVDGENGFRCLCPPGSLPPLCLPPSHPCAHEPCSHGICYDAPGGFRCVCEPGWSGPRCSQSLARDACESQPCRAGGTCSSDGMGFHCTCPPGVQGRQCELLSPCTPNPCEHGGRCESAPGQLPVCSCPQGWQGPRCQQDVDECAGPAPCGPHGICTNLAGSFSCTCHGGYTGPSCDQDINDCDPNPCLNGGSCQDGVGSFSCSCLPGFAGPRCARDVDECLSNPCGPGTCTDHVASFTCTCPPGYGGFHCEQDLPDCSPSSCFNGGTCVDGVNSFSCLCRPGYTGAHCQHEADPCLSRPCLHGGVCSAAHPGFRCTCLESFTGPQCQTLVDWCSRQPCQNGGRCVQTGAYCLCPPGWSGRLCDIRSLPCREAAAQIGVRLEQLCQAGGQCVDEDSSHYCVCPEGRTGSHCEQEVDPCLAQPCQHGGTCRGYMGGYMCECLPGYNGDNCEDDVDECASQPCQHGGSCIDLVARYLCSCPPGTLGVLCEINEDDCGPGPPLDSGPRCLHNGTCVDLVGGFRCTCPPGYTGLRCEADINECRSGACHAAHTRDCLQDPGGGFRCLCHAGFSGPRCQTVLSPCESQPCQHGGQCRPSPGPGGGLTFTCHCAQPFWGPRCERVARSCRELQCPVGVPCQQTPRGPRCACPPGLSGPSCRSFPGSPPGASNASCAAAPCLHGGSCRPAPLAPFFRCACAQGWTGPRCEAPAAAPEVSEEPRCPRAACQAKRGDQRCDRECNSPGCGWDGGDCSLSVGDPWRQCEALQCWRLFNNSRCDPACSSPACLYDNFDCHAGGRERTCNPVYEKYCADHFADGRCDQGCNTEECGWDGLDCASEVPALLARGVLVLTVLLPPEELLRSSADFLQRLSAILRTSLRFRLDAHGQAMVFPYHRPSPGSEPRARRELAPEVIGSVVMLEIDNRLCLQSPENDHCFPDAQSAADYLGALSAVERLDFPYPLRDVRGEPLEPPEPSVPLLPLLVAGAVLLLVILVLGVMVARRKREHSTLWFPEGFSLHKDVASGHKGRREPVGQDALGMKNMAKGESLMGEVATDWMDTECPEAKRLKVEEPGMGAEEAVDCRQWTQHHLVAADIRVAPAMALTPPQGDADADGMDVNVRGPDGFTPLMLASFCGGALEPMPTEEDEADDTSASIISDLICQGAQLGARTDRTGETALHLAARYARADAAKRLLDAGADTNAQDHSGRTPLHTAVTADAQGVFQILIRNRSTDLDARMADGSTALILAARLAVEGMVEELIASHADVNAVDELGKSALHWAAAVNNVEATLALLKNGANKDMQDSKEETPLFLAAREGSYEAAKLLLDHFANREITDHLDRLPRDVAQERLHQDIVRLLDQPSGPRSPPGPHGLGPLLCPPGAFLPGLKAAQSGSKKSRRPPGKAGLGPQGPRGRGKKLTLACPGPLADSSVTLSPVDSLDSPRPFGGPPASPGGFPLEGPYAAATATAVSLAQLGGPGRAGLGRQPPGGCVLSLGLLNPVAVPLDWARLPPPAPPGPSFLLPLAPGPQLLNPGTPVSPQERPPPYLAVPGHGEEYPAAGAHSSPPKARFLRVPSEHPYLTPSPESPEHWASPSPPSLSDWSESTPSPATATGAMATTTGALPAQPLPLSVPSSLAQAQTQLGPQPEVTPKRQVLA
Chain of Neurogenic locus notch homolog protein 2 (Homo sapiens) (Q04721 whole entry, looked up, canonical isoform): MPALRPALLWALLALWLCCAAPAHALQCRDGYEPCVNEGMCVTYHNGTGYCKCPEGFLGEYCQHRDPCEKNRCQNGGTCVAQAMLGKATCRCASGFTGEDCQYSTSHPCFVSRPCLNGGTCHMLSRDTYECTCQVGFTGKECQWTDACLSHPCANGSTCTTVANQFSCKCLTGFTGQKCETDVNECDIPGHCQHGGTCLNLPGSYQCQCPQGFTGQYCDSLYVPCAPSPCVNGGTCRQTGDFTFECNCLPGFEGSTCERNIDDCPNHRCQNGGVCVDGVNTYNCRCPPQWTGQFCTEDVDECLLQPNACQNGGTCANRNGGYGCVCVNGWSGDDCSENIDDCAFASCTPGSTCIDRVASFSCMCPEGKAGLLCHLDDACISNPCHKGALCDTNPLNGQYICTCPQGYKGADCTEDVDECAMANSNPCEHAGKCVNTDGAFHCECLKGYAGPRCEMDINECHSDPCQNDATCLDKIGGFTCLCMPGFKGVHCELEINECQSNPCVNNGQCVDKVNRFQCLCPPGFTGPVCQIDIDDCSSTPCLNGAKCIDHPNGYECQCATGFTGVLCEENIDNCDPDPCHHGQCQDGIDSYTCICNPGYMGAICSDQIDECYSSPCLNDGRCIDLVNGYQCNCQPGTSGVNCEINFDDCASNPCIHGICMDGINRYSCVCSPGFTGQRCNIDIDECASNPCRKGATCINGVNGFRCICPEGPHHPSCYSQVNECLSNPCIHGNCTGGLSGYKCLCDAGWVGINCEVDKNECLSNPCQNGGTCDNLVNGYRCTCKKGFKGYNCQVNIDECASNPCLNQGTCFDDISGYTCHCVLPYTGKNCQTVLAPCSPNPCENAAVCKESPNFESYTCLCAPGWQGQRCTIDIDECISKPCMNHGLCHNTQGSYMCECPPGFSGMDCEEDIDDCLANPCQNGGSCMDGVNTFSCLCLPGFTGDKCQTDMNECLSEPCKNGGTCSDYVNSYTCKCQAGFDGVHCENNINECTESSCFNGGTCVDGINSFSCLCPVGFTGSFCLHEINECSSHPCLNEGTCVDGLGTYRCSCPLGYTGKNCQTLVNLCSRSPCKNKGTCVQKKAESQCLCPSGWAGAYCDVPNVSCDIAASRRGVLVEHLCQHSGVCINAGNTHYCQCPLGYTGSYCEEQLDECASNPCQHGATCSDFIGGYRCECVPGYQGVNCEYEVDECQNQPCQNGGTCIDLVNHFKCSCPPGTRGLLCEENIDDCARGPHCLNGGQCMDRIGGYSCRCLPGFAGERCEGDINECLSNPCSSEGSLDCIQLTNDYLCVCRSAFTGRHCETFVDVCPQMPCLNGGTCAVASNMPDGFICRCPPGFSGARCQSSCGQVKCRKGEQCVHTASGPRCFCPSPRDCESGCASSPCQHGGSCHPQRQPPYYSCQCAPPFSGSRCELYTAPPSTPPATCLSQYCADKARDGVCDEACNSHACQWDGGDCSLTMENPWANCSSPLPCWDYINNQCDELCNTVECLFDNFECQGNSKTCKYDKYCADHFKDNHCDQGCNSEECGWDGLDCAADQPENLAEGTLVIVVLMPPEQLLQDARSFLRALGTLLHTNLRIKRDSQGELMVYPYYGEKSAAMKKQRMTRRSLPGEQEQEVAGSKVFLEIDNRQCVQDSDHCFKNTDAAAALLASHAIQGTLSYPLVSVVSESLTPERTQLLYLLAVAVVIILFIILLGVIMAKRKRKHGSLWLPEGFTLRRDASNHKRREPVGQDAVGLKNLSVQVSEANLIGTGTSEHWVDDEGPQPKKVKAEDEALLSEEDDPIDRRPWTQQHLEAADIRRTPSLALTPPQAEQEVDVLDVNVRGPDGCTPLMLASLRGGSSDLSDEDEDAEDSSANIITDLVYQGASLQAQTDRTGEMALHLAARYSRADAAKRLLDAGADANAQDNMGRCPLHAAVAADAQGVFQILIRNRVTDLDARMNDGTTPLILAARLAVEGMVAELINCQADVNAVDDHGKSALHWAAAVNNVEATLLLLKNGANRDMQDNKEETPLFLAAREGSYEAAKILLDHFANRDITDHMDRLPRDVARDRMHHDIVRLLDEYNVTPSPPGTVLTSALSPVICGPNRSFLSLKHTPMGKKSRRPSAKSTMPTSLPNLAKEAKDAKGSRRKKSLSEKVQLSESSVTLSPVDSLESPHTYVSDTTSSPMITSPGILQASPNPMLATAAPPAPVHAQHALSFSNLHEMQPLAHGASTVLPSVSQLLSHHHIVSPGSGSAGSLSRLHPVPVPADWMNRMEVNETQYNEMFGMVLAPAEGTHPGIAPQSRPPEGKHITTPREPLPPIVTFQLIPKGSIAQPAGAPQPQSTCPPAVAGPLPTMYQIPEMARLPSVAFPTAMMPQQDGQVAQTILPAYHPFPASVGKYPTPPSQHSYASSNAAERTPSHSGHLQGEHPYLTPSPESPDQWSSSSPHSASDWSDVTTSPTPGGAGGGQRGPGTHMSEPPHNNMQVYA

For the compound `COC(=O)[C@@]1(Cc2ccc(OC)cc2)[C@@H]2C(=CC(=O)[C@H]2CC(=O)C(=O)N2CCCC2)CN1C(=O)c1ccccc1`, the composite z-score in [1] is 0.156; in assay [2], -0.601; in [3] it was -0.0124; in [4], 0.224; in assay [5], 1.6; in assay [6], 1.02. Moreover, the composite z-score is 1.25 in assay [7]; 1.1 in assay [9]; 1.41 in assay [10]; -1.55 in [11]; 2.99 in assay [15]; 0.336 in assay [17]. The values for the composite z-score in assay [18], in [19] and in assay [20] were 0.0255, 0.735 and 0.386, respectively. The z-score in assay [8] is 2.91 (inactive); in [12], 0.201 (inactive); in [13], 0.097 (inactive); in [14], 0.176 (inactive); in [16] it was 0.355 (inactive).
For `COCCOC(=O)N1C(=O)[C@@]2(c3cc(C#CCC(C(=O)OC)C(=O)OC)ccc31)[C@H](C(=O)N1CCN(c3ncccn3)CC1)[C@H]1C(=O)O[C@H](c3ccccc3)[C@H](c3ccccc3)N1[C@@H]2c1ccccc1OCCO`, the composite z-score in [1] is -0.486; in [2] it was 0.51; in assay [3], 0.0247; in assay [4], 0.86; in assay [5] it was 1.32; in assay [6], 0.841. Also, the composite z-score was 1.27 in [7]; 0.495 in assay [9]; -0.0346 in assay [10]; 1.55 in [11]; 1.88 in assay [15]; -0.0726 in assay [17]. The composite z-score turned out to be 1.71 in [18], 1.06 in assay [19] and 0.0537 in [20]. Besides, the z-score in assay [8] is 0.131 (inactive); in [12] it was 1.59 (inactive); in assay [13] it was 1.33 (inactive); in assay [14], 6.3 (inactive); in assay [16], 0.156 (inactive).
In the case of `[N-]=[N+]=Nc1ccccc1[C@H]1OC(c2ccc(OCCCO)cc2)=N[C@@]1(CCS(=O)(=O)c1ccccc1)C(N)=O`, the composite z-score in assay [1] came to 1.5; in [2] it was 0.449; in [3], 0.0797; in assay [4], 1.07; in assay [5], 0.742; in [6] it was 0.9. Also, the composite z-score is 1.34 in assay [7]; 1.04 in [9]; 0.111 in assay [10]; 1.01 in [11]; 2.56 in assay [15]; 0.24 in [17]. The composite z-score was -0.194 in [18], 0.42 in assay [19] and 0.401 in assay [20]. Also, the z-score in assay [8] was 3.44 (inactive); in assay [12], -0.268 (inactive); in [13], -2.33 (inactive); in [14] it was 0.372 (inactive); in [16] it was 1.36 (inactive).
For the compound `CN(C)C(=O)[C@@]1(CCS(=O)(=O)c2ccccc2)COC(c2ccc(OCCCO)cc2)=N1`, the composite z-score in assay [1] is 0.578; in [2], -0.149; in assay [3], 0.127; in assay [4], 0.568; in [5], 0.331; in assay [6] it was 1.8. For the same compound, the composite z-score in [7] was 1.36; in assay [9], 0.47; in assay [10] it was -0.141; in assay [11] it was 0.494; in assay [15] it was 3.63; in assay [17], -0.0258. Besides, the composite z-score was -0.252 in assay [18], -0.136 in [19] and 0.36 in assay [20]. The z-score in assay [8] is -2.05 (inactive); in assay [12], -0.126 (inactive); in assay [13], 1.45 (inactive); in [14] it was 0.546 (inactive); in assay [16], 0.199 (inactive).
For the compound `CC1(C)[C@@H]2CC(C(O)C3C=CC4C(=O)N(Cc5ccccc5)C(=O)C4N3n3cnnc3)=C[C@H]1C2` (stereo not given in full), the composite z-score in assay [1] is -0.0224; in [2], 0.839; in assay [3] it was 0.0119; in [4] it was 0.959; in assay [5], 1.33; in [6], 1.56. For the same compound, the composite z-score in assay [7] was found to be 1.39; in assay [9] it was 1.06; in assay [10] it was 0.0053; in assay [11], 1.29; in assay [15], 3.12; in assay [17] it was 0.104. Besides, the composite z-score in assay [18] amounted to 0.458; in [19] it was 0.791; in [20], 0.0564. Also, the z-score was 0.349 (inactive) in assay [8]; 0.0365 (inactive) in assay [12]; 1.57 (inactive) in assay [13]; 1.38 (inactive) in assay [14]; -0.117 (inactive) in [16].
On to `COCCOC(=O)N1C(=O)[C@@]2(c3cc(C#Cc4ccc(OC)cc4)ccc31)[C@H](c1ccc(O)cc1)N1[C@H](c3ccccc3)[C@H](c3ccccc3)OC(=O)[C@H]1[C@@H]2C(=O)N1CCc2cc(OC)c(OC)cc2C1`, for which the composite z-score in [1] was found to be 0.0419; in assay [2] it was 0.87; in assay [3], 0.0415; in assay [4], 0.475; in [5], 0.971; in [6], 0.71. For the same compound, the composite z-score in assay [7] is 0.898; in assay [9], 0.611; in assay [10], 0.0873; in assay [11] it was 1.55; in [15], 2.49; in assay [17] it was -0.0412. Besides, the composite z-score in assay [18] was 0.75; in [19], 1.08; in assay [20], -0.115. Also, the z-score in [8] is -0.0112 (inactive); in [12], 0.728 (inactive); in assay [13] it was -0.133 (inactive); in assay [14], 0.803 (inactive); in assay [16], 1.37 (inactive).
As to `C=CCC(OC(C)=O)[C@@H]1[C@@H](N(Cc2ccc(-c3ccccc3)cc2)C(=O)c2ccc(-c3ccccc3)cc2)c2cc(OCCCO)ccc2N1C(=O)Cc1ccc2ccccc2c1` (stereo not given in full), the composite z-score in [1] was -0.519; in assay [2] it was 0.574; in assay [3] it was -0.117; in [4], 0.0381; in assay [5] it was 0.186; in assay [6], 0.0278. Further, the composite z-score in [7] was -0.6; in assay [9], 0.2; in [10], -0.0631; in assay [11], 0.758; in assay [15], 0.765; in [17], -0.119. Besides, the composite z-score in [18] was 0.233; in [19], 0.3; in [20], -0.17. Further, the z-score is 0.187 (inactive) in assay [8]; -0.609 (inactive) in assay [12]; -0.214 (inactive) in [13]; 0.218 (inactive) in assay [14]; -0.763 (inactive) in assay [16].
`C=CCN1C(=O)[C@]2(O[C@H](CCn3cc([C@H](O)c4ccccc4)nn3)[C@@H]([Si](C)(C)c3ccc(OC)cc3)[C@@H]2C)c2cc(N3CCC3=O)ccc21`: the composite z-score in [1] was -0.0453; in [2], 0.334; in [3], 0.0087; in assay [4], 0.679; in assay [5], -0.255; in [6], 1.9. The composite z-score in [7] was 1.14; in assay [9] it was -0.282; in [10] it was 0.0505; in [11] it was 0.942; in assay [15], 1.56; in assay [17], -0.0397. The composite z-score in assay [18] was 1.82; in [19] it was 0.803; in assay [20], -0.154. The z-score is -1.43 (inactive) in assay [8]; 0.487 (inactive) in [12]; 0.406 (inactive) in assay [13]; 2.47 (inactive) in assay [14]; 1.28 (inactive) in assay [16].

The values are drawn from PubChem BioAssay.
